Five compounds from PubChem BioAssay can be followed below.

The source made the active and inactive calls.

Test [1] deals with PRMT1 (protein arginine N-methyltransferase 1). As to the kind of experiment: small molecules binding arginine methyltransferase PRMT1 – biochemical, small-molecule microarray, 635 nm fluorescence, primary screen (AID 1088).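 Further: binding of Prmt1 protein to compounds spotted on small-molecule microarray slides.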 The following applies: higher = more signal.
Test [2] is described as follows: growth effects on S. cerevisiae YJM789 – YJM789 clinical isolate, OD600, 24 h, basal, primary screen (AID 1089).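 Further: growth of clinical yeast isolate S. cerevisiae YJM 789 seeded 1000 cells per well; test concentration not given here.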 The following applies: higher = more signal, called active from +8 up or from −8 down.
Test [3] can be described thus: S. pombe growth modifiers, basal conditions – strain 972, OD600, 24 h, no modulator, primary screen (AID 1090).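 Further: basal condition with compound alone and no growth modifier present; test concentration not given here.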 The settings on record: S. pombe 972 growth, higher = more signal, called active from +8 up or from −8 down.
A short description of test [4]: budding yeast growth modifiers under rapamycin – strain BY4716, OD600, 96 h, primary screen (AID 1091). Further: test concentration not given here. The following applies: S. cerevisiae BY4716 + rapamycin, higher = more signal, called active from +8 up or from −8 down.
Test [5] addresses Torsin-1A-interacting protein 2 (Homo sapiens) (UniProt Q8NFQ8). As to the kind of experiment: small molecules binding lysate-expressed LULL1 – cell lysate, human LULL1 lysate, 635/667 nm fluorescence, primary screen (AID 1092).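 Further: probe is lysate of COS7 cells overexpressing human LULL1; score merges per-feature 667 nm fluorescence with signal-to-noise.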 The settings on record: small-molecule microarray, hLULL1 lysate binding, 635 nm fluorescence; higher = more signal.
Test [6] in a line: optical density change of DRC41 E. coli – strain DRC41, OD650, 24 h, E. coli filamentation project, primary screen (AID 1093).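 Further: MC1000 strain lacking acrAB efflux and sulA so SOS filamentation is blocked; test concentration not given here.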 The settings on record: E. coli DRC41 growth, higher = more signal, called active from +8 up or from −8 down.
Test [7] is described as follows: probe aLefty2 binding to arrayed compounds – biochemical, biotinylated probe, 635/667 nm fluorescence, primary screen (AID 1094).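 Further: score merges spot fluorescence near 667 nm with spot signal-to-noise ratio.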 The settings on record: small-molecule microarray, higher = more signal.
Test [8] has as its system Noggin (protein binding on small-molecule microarray). The test can be described thus: small molecules binding Noggin protein – biochemical, 635/667 nm fluorescence, primary screen (AID 1095).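 Further: score merges 667 nm feature fluorescence with signal to noise over triplicate slides.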 The following applies: 635 nm fluorescence, higher = more signal.
The target in test [9] is Neurogenic locus notch homolog protein 3 (Homo sapiens) (UniProt Q9UM47). As to the kind of experiment: small molecules binding NOTCH3 protein – biochemical, 635/667 nm fluorescence, primary screen (AID 1096). The settings on record: small-molecule microarray, 635 nm fluorescence, higher = more signal.
Test [10] can be described thus: probe aEGFR binding to arrayed compounds – biochemical, biotinylated probe, 635/667 nm fluorescence, primary screen (AID 1097).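 Further: probe is a biotinylated anti-EGFR antibody binding compounds printed on slides; score combines fluorescence near 667 nm and signal to noise of each spot.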 The settings on record: small-molecule microarray, higher = more signal.
The test system of test [11] is Plasmodium falciparum Sir2 (PF13_0152, Sir2A). The test can be described thus: Plasmodium falciparum Sir2A binding compounds – biochemical, small-molecule microarray, 635 nm fluorescence, primary screen (AID 1098).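 Further: score merges spot fluorescence intensity with its signal-to-noise ratio.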 The following applies: fluorescence 635 nm, higher = more signal.
Test [12] is described as follows: probe aDKK1 binding to arrayed compounds – biochemical, biotinylated probe, 635/667 nm fluorescence, primary screen (AID 1099).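 Further: score merges 667nm spot fluorescence with signal to noise across triplicate slides; reference of the scale not given here.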 The settings on record: small-molecule microarray, higher = more signal.
Test [13] can be described thus: probe aCHRDL2 binding to arrayed compounds – biochemical, biotinylated probe, 635/667 nm fluorescence, primary screen (AID 1100). The settings on record: small-molecule microarray, higher = more signal.
The nature of test [14]: change in splice reporter luminescence, either direction, cell-based, HEK293, spliceosome inhibition project, primary screen (AID 1101).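 Further: HEK293 cells carrying a splicing-competent luciferase reporter gene; test concentration not given here.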 The settings on record: HEK293 splicing luciferase reporter, 24 h, higher = more signal, called active from +8 up or from −8 down.
Test [15] has as its target Fibroblast growth factor 10 (Homo sapiens) (UniProt O15520). The test can be described thus: compounds binding fibroblast growth factor 10 – biochemical, small-molecule microarray, 635 nm fluorescence, primary screen (AID 1102). The settings on record: FGF10 binding, fluorescence 635 nm, higher = more signal.
Test [16] has as its system glycogen synthase kinase-3 (GSK3A per assay name; protocol says GSK3B). As to the kind of experiment: compounds binding glycogen synthase kinase-3 – biochemical, small-molecule microarray, 635 nm fluorescence, GSK3A, primary screen (AID 1103). Further: the record names both GSK3A and GSK3B. The following applies: fluorescence 635 nm, higher = more signal.
Test [17] addresses Epidermal growth factor receptor (Homo sapiens) (UniProt P00533). As to the kind of experiment: compounds binding epidermal growth factor receptor – biochemical, small-molecule microarray, 635 nm fluorescence, primary screen (AID 1104).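 Further: score merges 667 nm emission intensity with spot signal to noise over triplicate slides.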 The following applies: EGFR binding, higher = more signal.
The target in test [18] is Follistatin-related protein 3 (Homo sapiens) (UniProt O95633). The test can be described thus: compounds binding follistatin-related protein 3 – biochemical, small-molecule microarray, 635 nm fluorescence, primary screen (AID 1105).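 Further: score merges emission near 667 nm and signal to noise per printed spot across three slides.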 The following applies: FSTL3 binding, higher = more signal.
Test [19] deals with Dickkopf-related protein 1 (Homo sapiens) (UniProt O94907). As to the kind of experiment: small molecules binding DKK1 protein – biochemical, small-molecule microarray, 635 nm fluorescence scan, primary screen (AID 1106).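 Further: score merges emission near 667 nm with signal to noise over three replicate slides.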 The settings on record: higher = more signal.
Test [20] has as its system Inhibin beta A chain (activin A). As to the kind of experiment: small molecules binding activin A – biochemical, small-molecule microarray, 635 nm fluorescence scan, primary screen (AID 1107).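 Further: mouse activin A protein probed at 4.33 µg/mL on printed slides; score merges bound-protein fluorescence near 667 nm with spot signal-to-noise.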 The settings on record: INHBA, higher = more signal.

Sequence of Dickkopf-related protein 1 (Homo sapiens) (O94907 whole entry, looked up): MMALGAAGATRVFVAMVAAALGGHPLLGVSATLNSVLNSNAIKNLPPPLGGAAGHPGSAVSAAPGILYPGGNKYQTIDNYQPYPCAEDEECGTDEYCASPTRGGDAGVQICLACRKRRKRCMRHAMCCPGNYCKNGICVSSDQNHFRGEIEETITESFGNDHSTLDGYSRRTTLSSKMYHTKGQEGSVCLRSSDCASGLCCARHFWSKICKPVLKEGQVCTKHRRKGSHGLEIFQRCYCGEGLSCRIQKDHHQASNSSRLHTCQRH
Sequence of Fibroblast growth factor 10 (Homo sapiens) (O15520 whole entry, looked up): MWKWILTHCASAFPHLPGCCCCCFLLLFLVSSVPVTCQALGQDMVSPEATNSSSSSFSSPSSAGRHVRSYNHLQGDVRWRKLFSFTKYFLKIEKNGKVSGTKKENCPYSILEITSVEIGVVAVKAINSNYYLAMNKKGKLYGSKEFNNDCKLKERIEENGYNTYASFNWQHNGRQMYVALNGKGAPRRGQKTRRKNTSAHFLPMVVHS
Sequence of Torsin-1A-interacting protein 2 (Homo sapiens) (Q8NFQ8 whole entry, looked up): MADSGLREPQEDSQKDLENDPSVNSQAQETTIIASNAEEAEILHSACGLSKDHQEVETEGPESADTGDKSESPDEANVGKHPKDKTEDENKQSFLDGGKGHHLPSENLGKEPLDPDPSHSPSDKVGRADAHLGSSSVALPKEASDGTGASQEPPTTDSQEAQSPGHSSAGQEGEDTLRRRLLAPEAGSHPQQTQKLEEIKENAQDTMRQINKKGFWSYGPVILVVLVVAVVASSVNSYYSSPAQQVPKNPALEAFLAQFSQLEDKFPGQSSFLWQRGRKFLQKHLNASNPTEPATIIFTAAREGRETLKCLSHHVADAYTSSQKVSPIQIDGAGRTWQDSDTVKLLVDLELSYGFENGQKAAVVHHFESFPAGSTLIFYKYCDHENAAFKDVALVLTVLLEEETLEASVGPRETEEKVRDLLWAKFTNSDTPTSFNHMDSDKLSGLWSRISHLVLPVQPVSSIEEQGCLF
Sequence of Follistatin-related protein 3 (Homo sapiens) (O95633 whole entry, looked up): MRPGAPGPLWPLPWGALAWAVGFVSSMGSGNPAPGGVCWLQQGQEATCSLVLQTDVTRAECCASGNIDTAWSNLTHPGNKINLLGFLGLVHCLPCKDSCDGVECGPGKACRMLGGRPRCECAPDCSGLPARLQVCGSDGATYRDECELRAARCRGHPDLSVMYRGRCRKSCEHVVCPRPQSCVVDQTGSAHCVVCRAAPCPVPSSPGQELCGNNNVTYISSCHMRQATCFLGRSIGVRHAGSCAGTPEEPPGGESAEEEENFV
Sequence of Neurogenic locus notch homolog protein 3 (Homo sapiens) (Q9UM47 whole entry, looked up): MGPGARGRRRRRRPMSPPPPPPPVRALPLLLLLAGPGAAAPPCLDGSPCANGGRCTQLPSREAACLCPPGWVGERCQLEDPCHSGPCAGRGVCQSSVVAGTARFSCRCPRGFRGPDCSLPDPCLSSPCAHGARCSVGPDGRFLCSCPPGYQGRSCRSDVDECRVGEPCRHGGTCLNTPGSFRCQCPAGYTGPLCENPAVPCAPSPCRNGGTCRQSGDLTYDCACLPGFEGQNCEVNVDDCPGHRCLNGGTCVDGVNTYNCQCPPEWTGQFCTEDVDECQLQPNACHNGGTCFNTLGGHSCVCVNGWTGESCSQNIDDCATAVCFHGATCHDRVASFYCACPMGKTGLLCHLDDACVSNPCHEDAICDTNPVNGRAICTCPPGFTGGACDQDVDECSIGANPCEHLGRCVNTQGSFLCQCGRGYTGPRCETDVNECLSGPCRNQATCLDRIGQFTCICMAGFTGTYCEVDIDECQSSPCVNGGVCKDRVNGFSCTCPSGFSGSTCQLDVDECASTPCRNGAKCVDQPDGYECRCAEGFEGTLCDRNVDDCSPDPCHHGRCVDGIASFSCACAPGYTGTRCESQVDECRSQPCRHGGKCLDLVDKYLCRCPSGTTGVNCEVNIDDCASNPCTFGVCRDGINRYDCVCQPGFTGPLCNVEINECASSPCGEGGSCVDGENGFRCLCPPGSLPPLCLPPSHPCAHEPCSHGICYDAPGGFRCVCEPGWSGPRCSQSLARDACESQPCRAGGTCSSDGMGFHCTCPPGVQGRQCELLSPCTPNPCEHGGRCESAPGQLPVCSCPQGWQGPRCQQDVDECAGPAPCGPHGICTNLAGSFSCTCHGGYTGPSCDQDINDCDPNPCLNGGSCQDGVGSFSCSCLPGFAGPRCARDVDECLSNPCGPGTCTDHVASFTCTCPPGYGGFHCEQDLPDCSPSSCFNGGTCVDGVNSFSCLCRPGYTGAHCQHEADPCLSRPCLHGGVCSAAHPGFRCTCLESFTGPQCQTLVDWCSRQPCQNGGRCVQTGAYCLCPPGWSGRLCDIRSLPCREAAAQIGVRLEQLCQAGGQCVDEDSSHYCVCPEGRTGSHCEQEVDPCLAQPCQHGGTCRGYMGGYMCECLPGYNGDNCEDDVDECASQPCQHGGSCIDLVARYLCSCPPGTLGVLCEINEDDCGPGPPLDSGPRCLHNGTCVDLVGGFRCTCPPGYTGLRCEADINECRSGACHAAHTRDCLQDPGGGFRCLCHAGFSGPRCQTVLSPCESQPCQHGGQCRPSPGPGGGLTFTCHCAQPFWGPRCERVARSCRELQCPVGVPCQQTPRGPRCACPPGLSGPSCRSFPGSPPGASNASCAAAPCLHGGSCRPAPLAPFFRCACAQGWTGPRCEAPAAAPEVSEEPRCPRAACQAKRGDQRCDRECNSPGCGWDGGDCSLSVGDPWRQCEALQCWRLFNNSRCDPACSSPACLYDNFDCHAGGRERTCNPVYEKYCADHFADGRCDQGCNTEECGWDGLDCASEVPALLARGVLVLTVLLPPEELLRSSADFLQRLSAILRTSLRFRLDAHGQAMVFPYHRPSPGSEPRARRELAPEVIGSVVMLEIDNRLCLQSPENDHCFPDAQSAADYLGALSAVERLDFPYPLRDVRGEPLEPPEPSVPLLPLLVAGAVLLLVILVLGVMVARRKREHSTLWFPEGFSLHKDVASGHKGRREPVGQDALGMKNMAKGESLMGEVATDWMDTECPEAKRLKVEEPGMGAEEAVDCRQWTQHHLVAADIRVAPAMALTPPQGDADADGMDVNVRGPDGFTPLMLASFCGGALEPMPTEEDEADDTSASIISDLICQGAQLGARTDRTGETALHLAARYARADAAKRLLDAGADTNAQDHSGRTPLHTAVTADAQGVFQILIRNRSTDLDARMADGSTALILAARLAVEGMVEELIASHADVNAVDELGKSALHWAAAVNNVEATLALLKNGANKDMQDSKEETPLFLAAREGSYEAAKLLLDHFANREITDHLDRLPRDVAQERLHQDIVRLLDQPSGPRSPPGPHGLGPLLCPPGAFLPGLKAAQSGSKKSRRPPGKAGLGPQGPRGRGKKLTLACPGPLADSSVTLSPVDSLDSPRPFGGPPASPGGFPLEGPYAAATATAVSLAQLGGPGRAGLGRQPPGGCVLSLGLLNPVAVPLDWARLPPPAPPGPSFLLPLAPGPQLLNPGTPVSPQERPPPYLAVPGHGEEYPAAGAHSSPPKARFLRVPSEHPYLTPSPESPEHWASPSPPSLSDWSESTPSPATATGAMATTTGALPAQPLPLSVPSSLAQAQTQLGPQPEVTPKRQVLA
Sequence of Epidermal growth factor receptor (Homo sapiens) (P00533 whole entry, looked up): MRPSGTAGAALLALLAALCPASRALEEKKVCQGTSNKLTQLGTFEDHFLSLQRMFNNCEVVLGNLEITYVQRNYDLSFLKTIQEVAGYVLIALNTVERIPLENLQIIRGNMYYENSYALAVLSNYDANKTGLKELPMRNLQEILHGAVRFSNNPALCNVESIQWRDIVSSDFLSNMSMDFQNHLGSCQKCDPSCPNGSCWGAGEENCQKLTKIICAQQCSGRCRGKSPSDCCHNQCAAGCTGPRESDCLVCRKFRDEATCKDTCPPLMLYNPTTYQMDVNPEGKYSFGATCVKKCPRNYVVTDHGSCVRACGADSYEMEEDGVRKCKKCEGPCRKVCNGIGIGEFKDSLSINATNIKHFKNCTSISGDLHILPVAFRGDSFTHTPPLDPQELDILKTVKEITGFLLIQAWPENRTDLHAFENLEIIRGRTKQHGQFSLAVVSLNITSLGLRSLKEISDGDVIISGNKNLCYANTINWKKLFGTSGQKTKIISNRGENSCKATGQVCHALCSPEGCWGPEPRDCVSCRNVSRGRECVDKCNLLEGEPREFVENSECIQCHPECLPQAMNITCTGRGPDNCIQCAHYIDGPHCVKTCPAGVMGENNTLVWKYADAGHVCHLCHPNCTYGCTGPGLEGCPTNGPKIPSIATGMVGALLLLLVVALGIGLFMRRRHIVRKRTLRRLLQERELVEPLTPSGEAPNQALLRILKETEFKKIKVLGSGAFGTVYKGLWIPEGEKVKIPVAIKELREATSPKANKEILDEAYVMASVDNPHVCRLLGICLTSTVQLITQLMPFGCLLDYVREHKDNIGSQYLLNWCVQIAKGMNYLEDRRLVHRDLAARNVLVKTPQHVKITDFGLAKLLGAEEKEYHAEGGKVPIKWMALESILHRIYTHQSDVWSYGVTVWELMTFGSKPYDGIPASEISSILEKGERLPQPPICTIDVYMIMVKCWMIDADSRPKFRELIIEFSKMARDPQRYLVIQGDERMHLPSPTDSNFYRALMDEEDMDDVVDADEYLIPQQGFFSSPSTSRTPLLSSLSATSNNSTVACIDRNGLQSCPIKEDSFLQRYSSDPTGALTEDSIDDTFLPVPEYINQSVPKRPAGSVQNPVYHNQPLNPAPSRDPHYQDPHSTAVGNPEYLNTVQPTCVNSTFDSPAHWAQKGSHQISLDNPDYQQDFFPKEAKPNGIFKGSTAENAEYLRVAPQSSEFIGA

On to `C[C@@H]1NC(=O)[C@@H](C)COC(=O)[C@H](C)NC(=O)[C@@H](C)COC1=O`, for which the composite z-score in test [1] is 0.455; in test [5], 1.03; in test [7], -0.0186; in test [8] it was 0.79; in [9], -0.0611; in [10], 0.132. Besides, the composite z-score in [11] was 0.429; in test [12], -0.23; in [13], -0.0595; in [15] it was 0.765; in test [16] it was 0.642; in test [17] it was 0.401. Further, the composite z-score was 1.15 in test [18], 0.769 in [19] and -0.772 in [20]. In addition, the z-score in test [2] is -0.335 (inactive); in [3] it was -0.924 (inactive); in [4] it was -1.94 (inactive); in test [6], -0.0698 (inactive); in [14], -1.35 (inactive).
Turning to `CC(CCN1CCCCc2nc(C)c(C)cc21)=NO[C@H](C)c1cn([C@H](CO)Cc2ccccc2)nn1`, the composite z-score is 1.1 in test [1]; 0.592 in test [5]; 0.0345 in [7]; 0.196 in [8]; 0.108 in test [9]; -0.026 in test [10]. The composite z-score was 0.79 in test [11]; -0.0963 in test [12]; -0.65 in test [13]; 0.383 in test [15]; -0.393 in test [16]; 0.773 in test [17]. The composite z-score in test [18] is 1.25; in [19], 0.885; in test [20], 1.15. Also, the z-score in test [2] was -0.585 (inactive); in test [3], 0.446 (inactive); in test [4], -0.382 (inactive); in test [6] it was -0.425 (inactive); in [14] it was 0.339 (inactive).
For the compound `CC(=O)OC[C@H]1O[C@H](CCON=C2[C@H]3CCn4c(=O)n(-c5ccccc5)c(=O)n4[C@H]3[C@H](O)[C@@H]3O[C@H]23)C=C[C@@H]1OC(C)=O`, the composite z-score in [1] is 0.156; in test [5], 0.77; in test [7], -0.25; in test [8], 1.43; in test [9] it was 0.587; in [10], 0.0488. Moreover, the composite z-score in test [11] was 0.0057; in test [12] it was -0.149; in test [13] it was -0.442; in test [15] it was 0.527; in test [16], 0.494; in [17], 0.432. For the same compound, the results for the composite z-score in test [18], in test [19] and in test [20] were 0.446, 0.404 and -0.636, respectively. The z-score in test [2] is -0.111 (inactive); in test [3] it was 0.127 (inactive); in test [4], 0.49 (inactive); in [6] it was 0.93 (inactive); in [14], 0.838 (inactive).
As to `CCOC(=O)[C@H](CC(C)C)NC(=O)CCC1CC(OC(=O)NCCc2ccc(F)cc2)CC2(CCCC(COC(=O)NCCc3ccccc3OC)O2)O1` (stereo not given in full), the composite z-score in test [1] is 1.15; in test [5], 1.73; in [7], -0.19; in test [8], 0.718; in test [9] it was 1.12; in test [10], 0.0004. For the same compound, the composite z-score in [11] is 0.82; in [12] it was -0.186; in [13] it was -0.313; in test [15], 0.768; in test [16], 0.773; in test [17] it was 0.603. Further, the composite z-score in test [18] was 0.744; in [19], 0.526; in test [20], -0.0274. In addition, the z-score in test [2] was 0.217 (inactive); in test [3], 1.02 (inactive); in [4] it was 0.471 (inactive); in test [6], -0.0351 (inactive); in test [14] it was -0.135 (inactive).
Take `C#CCCCON=C1[C@H]2CCn3c(=O)n(-c4ccccc4)c(=O)n3[C@H]2[C@H](O)[C@@H]2O[C@H]12`: the composite z-score in test [1] is 0.192; in [5] it was 0.463; in test [7] it was -0.202; in test [8], 0.422; in test [9], 0.496; in test [10], -0.0938. The composite z-score is 0.164 in test [11]; 0.238 in test [12]; -0.615 in test [13]; 0.291 in test [15]; 0.621 in test [16]; 0.537 in test [17]. Also, the composite z-score in [18] was 0.725; in [19], 0.521; in test [20], 0.127. For the same compound, the z-score in [2] is -1.65 (inactive); in test [3], -0.813 (inactive); in test [4] it was -0.864 (inactive); in test [6], -0.623 (inactive); in test [14] it was -1.65 (inactive).
